The target in test [1] is Thioredoxin reductase 1, cytoplasmic (Rattus norvegicus) (UniProt O89049). The test can be described thus: qHTS Assay for Substrates of Mammalian Selenoprotein Thioredoxin Reductase 1 (TrxR1) (AID 488772).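 Note: series mostly up to about 57 µM; 0% is about no effect; a drop in NADPH fluorescence below the no-compound background marks a TrxR1 substrate.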 The procedure, abridged: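 In this dual-purpose format, potential substrates are identified from the first fluorescence read after selenite addition, not from the 8-minute delta. Rat enzyme is preincubated with NADPH and then with compound at ~22 deg C.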
Chain of Thioredoxin reductase 1, cytoplasmic (Rattus norvegicus) (O89049 whole entry, looked up): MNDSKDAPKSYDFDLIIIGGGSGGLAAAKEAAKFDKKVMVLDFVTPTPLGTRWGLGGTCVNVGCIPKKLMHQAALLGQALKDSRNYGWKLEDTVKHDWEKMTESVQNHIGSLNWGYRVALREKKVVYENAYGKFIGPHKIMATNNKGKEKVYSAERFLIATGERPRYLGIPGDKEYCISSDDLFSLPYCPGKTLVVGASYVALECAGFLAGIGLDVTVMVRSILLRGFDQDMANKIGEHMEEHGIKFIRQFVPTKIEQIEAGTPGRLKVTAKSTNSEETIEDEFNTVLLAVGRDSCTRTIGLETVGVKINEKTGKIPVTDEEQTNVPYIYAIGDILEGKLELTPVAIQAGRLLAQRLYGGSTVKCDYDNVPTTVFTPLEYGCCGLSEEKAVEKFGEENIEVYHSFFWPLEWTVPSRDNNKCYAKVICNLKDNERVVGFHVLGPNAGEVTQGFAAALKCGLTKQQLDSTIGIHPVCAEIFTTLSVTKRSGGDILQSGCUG
For orientation: qHTS replaces the single test concentration by a dilution series.

Test [2] shares this target. The test can be described thus: qHTS Assay for Inhibitors of Mammalian Selenoprotein Thioredoxin Reductase 1 (TrxR1) (AID 488773).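 Note: drop in NADPH fluorescence over an 8 min run after selenite addition; series mostly up to about 57 µM; % is set by controls: 0 for no effect and ±100 for the full control effect; nearly all actives have a fitted effect of over 40% in size.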 Conditions: Potency: inhibition. The procedure, abridged:
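Inhibition is scored from the loss of NADPH fluorescence between first and last reads of an 8-min kinetic run. Selenite (400 uM) was the substrate, added after 15 min compound preincubation at room temperature.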

Test [3] concerns the target Flap endonuclease 1 (Homo sapiens) (UniProt P39748). The test can be described thus: qHTS Validation Assay for the Inhibitors of Human Flap endonuclease 1 (FEN1) (AID 488816). Note: % is set by controls: 0 for no effect and ±100 for the full control effect. The gist of the method:
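qHTS format: compounds and 10 nM FEN1 incubated 15 min at room temperature before adding 50 nM substrate. Cleavage followed by reads at 0 and 15 min; normalized data fitted to a four-parameter Hill curve.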

Test [4] concerns the target M-phase phosphoprotein 8 (Homo sapiens) (UniProt Q99549). Briefly: qHTS Validation Assay for Inhibitors for MPP8 Chromodomain Interactions with Methylated Histone Tails (AID 488949). Note: top concentration of the series differs between compounds; % is set by controls: 0 for no effect and ±100 for the full control effect; nearly all actives have a fitted effect of over 55% in size. The procedure, abridged: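 MPP8 (50 nM) was preincubated with biotinylated H3(1-18)K9me3 peptide (50 nM) in PBS pH 7.4, 0.01% Tween-20 for 30 min at room temperature, then with compounds for 30 min; binding was detected by AlphaScreen.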

In test [5] the target is Chromobox protein homolog 1 (Homo sapiens) (UniProt P83916). Briefly: qHTS Validation Assay for Inhibitors of HP1-beta Chromodomain Interactions with Methylated Histone Tails (AID 488953).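 Note: loss of AlphaScreen luminescence from HP1-beta binding biotinylated H3K9me3 peptide; series mostly up to about 110 µM; % is set by controls: 0 for no effect and ±100 for the full control effect; nearly all actives have a fitted effect of over 50% in size.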 The procedure, abridged:
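AlphaScreen proximity readout: streptavidin donor and Ni-chelate acceptor beads, 10 ug/mL final, 30 min dark, RT. Complex of 50 nM HP1-beta and 50 nM b-H3(1-18)K9me3 formed 30 min, then compound-treated 30 min; PBS pH 7.4/0.01% Tween-20.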

Test [6] has as its target Methanococcus maripaludis chaperonin (MmCpn) (UniProt Q6LX38). Briefly: High-Throughput Screening for Modulators of Cytosolic Chaperonin Activity: MmCpn Primary Screen (AID 488978).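 Note: 50 nM MmCpn enzyme hydrolysing 30 µM ATP at 37 °C; 0% is about no effect.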 The procedure, abridged: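 MmCpn (50 nM final) was preincubated with compound 5 min at RT, then 30 uM ATP (final) was added and the reaction ran 10 min at 37C. ADP produced was detected by Transcreener HTRF (ex 320 nm; em 590/665 nm).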

For test [7], the target named is D(1A) dopamine receptor (Homo sapiens) (UniProt P21728). The test can be described thus: HTS Assay for Allosteric Agonists of the Human D1 Dopamine Receptor: Primary Screen for Agonists (AID 488981). Note: 0% is about no effect. The procedure, abridged: (§1)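 Calcium flux in an inducible, force-coupled HEK293 Trex D1 line (overnight at 30 C): agonist mode is the 180 s kinetic read after compound; potentiator mode is the following 180 s read after dopamine at EC20.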
Chain of D(1A) dopamine receptor (Homo sapiens) (P21728 whole entry, looked up): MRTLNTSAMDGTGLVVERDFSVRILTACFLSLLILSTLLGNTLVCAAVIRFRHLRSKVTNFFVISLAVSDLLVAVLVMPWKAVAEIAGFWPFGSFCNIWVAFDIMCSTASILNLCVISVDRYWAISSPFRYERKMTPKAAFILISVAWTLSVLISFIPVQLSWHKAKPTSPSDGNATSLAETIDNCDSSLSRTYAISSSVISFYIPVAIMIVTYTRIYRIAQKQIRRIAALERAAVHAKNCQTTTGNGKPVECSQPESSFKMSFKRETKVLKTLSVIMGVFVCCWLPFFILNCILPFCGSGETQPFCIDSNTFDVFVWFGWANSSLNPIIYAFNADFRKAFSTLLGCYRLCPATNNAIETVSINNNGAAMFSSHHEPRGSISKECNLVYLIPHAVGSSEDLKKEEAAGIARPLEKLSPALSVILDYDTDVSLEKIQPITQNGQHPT

The target is the same in test [8]. Briefly: HTS Assay for Allosteric Agonists of the Human D1 Dopamine Receptor: Primary Screen for Potentiators (AID 488982). Note: 0% is about no effect. The gist of the method: as §1
The target is the same in test [9]. The test can be described thus: HTS Assay for Allosteric Agonists of the Human D1 Dopamine Receptor: Primary Screen for Antagonists (AID 488983).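 Note: calcium flux response to an EC80 dopamine challenge measured with no-wash dye; nearly all actives have a fitted effect of over 65% in size.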 Note: potency is the fitted concentration of half-maximal effect. The gist of the method: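 Calcium flux readout, no-wash dye, inducible HEK293 T-REx D1 line (force-coupled). Compound added after 10 s baseline, 180 s kinetic read; then dopamine at EC80, further 180 s read.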
Test [10] deals with ATP-dependent 6-phosphofructokinase (Trypanosoma brucei brucei) (UniProt O15648). Briefly: qHTS Assay to Find Inhibitors of T. brucei phosphofructokinase: hit validation (AID 492961).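 Note: luminescence reports ADP formed as PFK phosphorylates fructose-6-phosphate with ATP; series mostly up to about 51 µM; % is set by controls: 0 for no effect and ±100 for the full control effect.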 The gist of the method: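 ADP-Glo luminescence read-out of ADP formed by 1.25 nM PFK from 0.1 mM ATP and 0.5 mM F6P (TEA pH 8.0, 45 min, RT). Compounds titrated; activity normalized to no-enzyme and full-enzyme controls.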

The nature of test [11]: qHTS for Inhibitors of Cell Surface uPA Generation: Validation Assay (AID 493164).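 Note: RAW 264.7 macrophage cells exposed to compound for 18 h; 0% is about no effect.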 The procedure, abridged:
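Compounds are titrated over seven points (2.45 nM–38.3 uM final) onto pre-plated RAW 264.7 cells and incubated for 18 h. Retained intracellular ATP, measured with ATP-Lite, indicates blocked lethal factor entry.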

The target in test [12] is Peptidyl-prolyl cis-trans isomerase NIMA-interacting 1 (Homo sapiens) (UniProt Q13526). The test can be described thus: qHTS Validation Assay to Find Inhibitors of Pin1 (AID 504536; active = well fitted inhibition curve with a large enough effect in the polarisation, with a control signal flat, not every such curve was filed as active; the % refers to the polarisation;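 note: 0% = full Pin1 enzyme wells and -100% = no-enzyme wells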). The procedure, abridged:
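Fluorescence polarization competition: compounds (titration) displace HiFluor-488-labeled Pin1-1b peptide from Pin1 (0.3 uM final) in pH 7.5 HEPES buffer with DTT, 10 min at room temperature; %Activity normalized to no-enzyme wells, curves fitted.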

Test [13] concerns the target Phosphoglycerate kinase, glycosomal (Trypanosoma brucei brucei) (UniProt P07378). The test can be described thus: qHTS Validation Assay to Find Inhibitors of Phosphoglycerate Kinase (AID 504547).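 Note: control wells lack PGK and mark full inhibition.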 The gist of the method: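 Luminescence end-point (Kinase-Glo Plus, 10 min) after a 60 min room-temperature coupled reaction. GAPDH at 100nM final supplies 1,3-BPG to PGK. Buffer: 100mM TEA pH 7.6, 5mM MgCl2, 0.01% Tween-20. Wells lacking PGK served as controls.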

Test [14] addresses phosphoglycerate mutase (Leishmania major) (UniProt Q4Q090). Briefly: qHTS Validation Assay to Find Inhibitors of Phosphoglycerate Mutase (AID 504548). Note: potency is the fitted concentration of half-maximal effect. Conditions: Potency: inhibition qHTS. The gist of the method:
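L. major PGAM (1.25nM final) was added to substrate buffer and pinned compound, incubated 45 minutes at room temperature, then Kinase-GloPlus added; luminescence read after 10 minutes. Buffer: 100 mM TEA pH 7.6, 5 mM MgCl2, 0.01% Tween-20.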

Test [15] has as its target Ubiquitin carboxyl-terminal hydrolase 1 (Homo sapiens) (UniProt O94782). Briefly: Inhibitors of USP1/UAF1: Pilot qHTS (AID 504865).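 Note: rhodamine fluorescence freed from ubiquitin-rhodamine substrate followed over time; top concentration of the series differs between compounds; % is set by controls: 0 for no effect and ±100 for the full control effect; nearly all actives have a fitted effect of over 35% in size.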 The gist of the method:
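USP1/UAF1 complex (1nM) preincubated with compound 15 min at room temperature, then Ub-Rho substrate (150nM final) added. Fluorescence read kinetically at 480/540 nm, 6 reads every 60 seconds. Buffer: 50mM HEPES pH 7.8, 0.5mM EDTA, 0.1 mg/ml BSA, 1mM TCEP, 0.01% Tween-20.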

The target in test [16] is Transient receptor potential cation channel subfamily V member 1 (Homo sapiens) (UniProt Q8NER1). Briefly: HTS Assay for Compounds that Act as Enhancers of the Vanilloid Receptor 1 (AID 488979). Note: 0% is about no effect. The gist of the method: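 Calcium influx kinetics via Fluo-8 (480/520 nm) in TRPV1-expressing cells, 2000/well cultured overnight at 35.5C. Compound-alone read 3 min (agonist phase), followed by EC20 capsaicin challenge for 2 min (enhancer phase).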
Chain of Transient receptor potential cation channel subfamily V member 1 (Homo sapiens) (Q8NER1 whole entry, looked up): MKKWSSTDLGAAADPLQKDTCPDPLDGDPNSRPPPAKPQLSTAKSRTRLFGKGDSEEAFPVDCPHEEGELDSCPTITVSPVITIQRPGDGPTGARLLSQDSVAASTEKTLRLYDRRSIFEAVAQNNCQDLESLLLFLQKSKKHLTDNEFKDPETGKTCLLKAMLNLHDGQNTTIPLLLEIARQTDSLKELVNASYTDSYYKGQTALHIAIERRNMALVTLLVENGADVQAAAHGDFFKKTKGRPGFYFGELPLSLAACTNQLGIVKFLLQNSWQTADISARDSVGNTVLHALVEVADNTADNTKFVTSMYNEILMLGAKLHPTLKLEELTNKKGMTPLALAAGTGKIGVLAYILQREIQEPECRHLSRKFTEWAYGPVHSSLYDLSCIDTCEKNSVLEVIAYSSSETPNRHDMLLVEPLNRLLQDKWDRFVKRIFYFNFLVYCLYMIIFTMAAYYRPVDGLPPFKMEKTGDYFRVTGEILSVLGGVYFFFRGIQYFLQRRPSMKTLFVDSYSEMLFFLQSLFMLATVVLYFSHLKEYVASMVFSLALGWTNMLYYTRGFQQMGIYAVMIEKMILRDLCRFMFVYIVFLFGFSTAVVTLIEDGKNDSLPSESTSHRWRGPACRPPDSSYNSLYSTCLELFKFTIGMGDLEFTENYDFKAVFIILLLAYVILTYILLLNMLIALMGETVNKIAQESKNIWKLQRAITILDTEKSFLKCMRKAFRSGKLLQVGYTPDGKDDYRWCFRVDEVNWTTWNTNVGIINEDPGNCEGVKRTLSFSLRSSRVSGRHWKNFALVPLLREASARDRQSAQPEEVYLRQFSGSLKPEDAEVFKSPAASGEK

Test [17] deals with Thyrotropin-releasing hormone receptor (Homo sapiens) (UniProt P34981). The test can be described thus: qHTS for Small Molecule Agonists and Allosteric Enhancers of Human TRH Receptor: Validation Screen for Agonists (AID 493127;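 active = calcium activation more than 3 SD above the typical response in the agonist read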;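 note: intracellular calcium rise by fluo-8 fluorescence before TRH EC20 addition; 0% is about no effect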). Conditions: TRH receptor agonist cell assay; at 2 µM; stronger effect = higher value. The gist of the method: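 Read-out: intracellular calcium release measured kinetically by FDSS (fluo-8, ex 480/em 530 nm), 1 reading/s after a 10-cycle baseline. TRHR cells, 2000/well, cultured 18 h at 33.5C, dye-loaded at room temp. Compound-evoked positive calcium signal flags agonists.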
Chain of Thyrotropin-releasing hormone receptor (Homo sapiens) (P34981 whole entry, looked up): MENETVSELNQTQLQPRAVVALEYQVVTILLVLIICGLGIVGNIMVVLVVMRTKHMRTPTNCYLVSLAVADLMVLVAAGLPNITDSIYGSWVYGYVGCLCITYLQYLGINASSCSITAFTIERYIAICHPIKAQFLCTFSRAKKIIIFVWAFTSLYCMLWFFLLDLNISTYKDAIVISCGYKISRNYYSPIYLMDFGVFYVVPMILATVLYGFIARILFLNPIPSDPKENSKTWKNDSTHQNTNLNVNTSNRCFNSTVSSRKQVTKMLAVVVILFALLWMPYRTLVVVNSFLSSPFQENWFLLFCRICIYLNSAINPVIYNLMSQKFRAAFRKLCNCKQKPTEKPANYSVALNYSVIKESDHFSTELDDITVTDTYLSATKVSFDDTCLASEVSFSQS

Test [18] in a line: Validation screen for small molecules that induce DNA re-replication in SW480 colon adenocarcinoma cells (AID 504364). Note: 0% is about no effect. The gist of the method:
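Read-out: total Hoechst intensity of nuclei by fluorescence scanning imager; hits raise the fraction of nuclei with elevated DNA content. Cells received compound for 48 hr at 37 C before a 40 min stain.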

Test [19] in a line: Quantitative high throughput screen for delayed death inhibitors of the malarial parasite plastid, 48 hour incubation (AID 488752). Note: % is set by controls: 0 for no effect and ±100 for the full control effect; nearly all actives have a fitted effect of over 65% in size. The procedure, abridged:
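Luciferase-expressing P. falciparum in RBCs, 2% Hct, 0.1% parasitemia final; RPMI 1640 + 0.5% Albumax; 48 h, 37 C, 5% CO2; luminescence readout, signal drop = growth inhibition.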

Test [20] is described as follows: Nrf2 qHTS screen for inhibitors: Validation (AID 493153; active = well fitted inhibition curve with a large enough effect in the main read-out, with a control signal flat, not every such curve was filed as active). The following applies: Potency: luciferase luminescence; viability change: measured here: cytotoxicity max response. The procedure, abridged:
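Concentration-response test in A549 ARE_Fluc reporter cells (5% FBS OPTI-MEM), compound exposure 18-24 h at 37°C, 5% CO2. Cell viability measured first by CellTiter-Fluor fluorescence; ARE-driven luciferase luminescence then measured as Nrf2 activity.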

Inconclusive results are not listed. The source made the active and inactive calls. Unless noted, calls come from the whole dose curve; as a rule, active = well fitted curve in the direction sought with a large enough effect; inconclusive = small, poorly fitted or top-dose-only effect, or another doubt; inactive = no such curve, though single readings can be large; an effect the other way counts as inactive or inconclusive.

Chain of M-phase phosphoprotein 8 (Homo sapiens) (Q99549 whole entry, looked up): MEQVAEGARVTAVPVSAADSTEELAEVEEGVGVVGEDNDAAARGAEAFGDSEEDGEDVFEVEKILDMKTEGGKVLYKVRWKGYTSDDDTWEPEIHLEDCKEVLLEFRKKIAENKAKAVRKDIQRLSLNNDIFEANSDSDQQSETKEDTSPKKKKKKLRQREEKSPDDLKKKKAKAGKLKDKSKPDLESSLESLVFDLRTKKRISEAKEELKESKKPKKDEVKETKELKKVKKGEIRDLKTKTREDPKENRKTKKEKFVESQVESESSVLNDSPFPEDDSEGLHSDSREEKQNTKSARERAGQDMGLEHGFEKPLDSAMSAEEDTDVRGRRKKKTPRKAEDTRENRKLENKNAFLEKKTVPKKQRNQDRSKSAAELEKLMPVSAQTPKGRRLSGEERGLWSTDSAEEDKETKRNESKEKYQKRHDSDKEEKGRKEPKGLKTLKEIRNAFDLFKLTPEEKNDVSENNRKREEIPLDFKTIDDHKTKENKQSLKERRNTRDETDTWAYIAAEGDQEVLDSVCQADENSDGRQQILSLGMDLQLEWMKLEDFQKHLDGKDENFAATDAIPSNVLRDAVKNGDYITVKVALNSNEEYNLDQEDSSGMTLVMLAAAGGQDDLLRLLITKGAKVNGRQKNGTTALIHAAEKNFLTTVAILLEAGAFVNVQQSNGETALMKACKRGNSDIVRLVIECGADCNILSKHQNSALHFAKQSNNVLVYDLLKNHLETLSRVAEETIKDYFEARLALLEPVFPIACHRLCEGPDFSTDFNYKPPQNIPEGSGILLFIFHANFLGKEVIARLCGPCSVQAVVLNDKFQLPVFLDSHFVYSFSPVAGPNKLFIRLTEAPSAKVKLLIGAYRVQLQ
Chain of Ubiquitin carboxyl-terminal hydrolase 1 (Homo sapiens) (O94782 whole entry, looked up): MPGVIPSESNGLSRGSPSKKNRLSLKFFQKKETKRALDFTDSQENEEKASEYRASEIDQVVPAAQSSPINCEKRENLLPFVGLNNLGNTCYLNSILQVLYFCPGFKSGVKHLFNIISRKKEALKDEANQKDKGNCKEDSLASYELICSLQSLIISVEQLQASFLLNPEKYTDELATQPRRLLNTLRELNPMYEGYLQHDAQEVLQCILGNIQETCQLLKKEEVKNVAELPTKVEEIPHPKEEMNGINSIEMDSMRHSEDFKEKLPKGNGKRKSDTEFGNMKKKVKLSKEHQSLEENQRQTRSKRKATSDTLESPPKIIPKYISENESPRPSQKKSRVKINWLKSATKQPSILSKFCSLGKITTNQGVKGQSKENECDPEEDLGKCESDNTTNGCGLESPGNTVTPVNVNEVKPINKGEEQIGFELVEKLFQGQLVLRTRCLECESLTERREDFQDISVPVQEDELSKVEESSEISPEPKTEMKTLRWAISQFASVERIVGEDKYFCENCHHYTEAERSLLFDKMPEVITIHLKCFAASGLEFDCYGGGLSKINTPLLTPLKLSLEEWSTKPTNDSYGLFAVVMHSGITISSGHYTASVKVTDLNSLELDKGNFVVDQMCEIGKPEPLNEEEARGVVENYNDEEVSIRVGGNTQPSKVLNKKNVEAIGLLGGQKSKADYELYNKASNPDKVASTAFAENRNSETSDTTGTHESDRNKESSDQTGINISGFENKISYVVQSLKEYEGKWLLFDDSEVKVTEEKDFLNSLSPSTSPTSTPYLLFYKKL
Chain of Peptidyl-prolyl cis-trans isomerase NIMA-interacting 1 (Homo sapiens) (Q13526 whole entry, looked up): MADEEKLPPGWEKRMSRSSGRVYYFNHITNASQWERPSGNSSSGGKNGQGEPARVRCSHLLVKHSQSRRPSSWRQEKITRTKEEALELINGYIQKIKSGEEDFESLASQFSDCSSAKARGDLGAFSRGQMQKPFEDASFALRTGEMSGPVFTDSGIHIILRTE
Chain of phosphoglycerate mutase (Leishmania major) (Q4Q090 1-553): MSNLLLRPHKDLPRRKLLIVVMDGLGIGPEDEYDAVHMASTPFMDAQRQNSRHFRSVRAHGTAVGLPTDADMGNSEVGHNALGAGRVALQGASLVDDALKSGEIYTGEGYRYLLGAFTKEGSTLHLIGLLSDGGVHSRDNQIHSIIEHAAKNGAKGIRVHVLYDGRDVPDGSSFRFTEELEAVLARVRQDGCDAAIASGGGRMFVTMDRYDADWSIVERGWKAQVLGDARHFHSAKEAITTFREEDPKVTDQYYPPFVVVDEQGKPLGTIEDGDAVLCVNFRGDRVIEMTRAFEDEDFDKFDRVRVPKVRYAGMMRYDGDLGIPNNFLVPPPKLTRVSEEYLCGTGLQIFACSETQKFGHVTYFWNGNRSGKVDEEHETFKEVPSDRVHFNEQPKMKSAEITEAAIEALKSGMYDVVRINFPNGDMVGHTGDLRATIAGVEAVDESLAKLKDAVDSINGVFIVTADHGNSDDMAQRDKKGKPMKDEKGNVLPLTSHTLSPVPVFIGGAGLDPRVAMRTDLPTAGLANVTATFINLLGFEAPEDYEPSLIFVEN
Chain of Phosphoglycerate kinase, glycosomal (Trypanosoma brucei brucei) (P07378 whole entry, looked up): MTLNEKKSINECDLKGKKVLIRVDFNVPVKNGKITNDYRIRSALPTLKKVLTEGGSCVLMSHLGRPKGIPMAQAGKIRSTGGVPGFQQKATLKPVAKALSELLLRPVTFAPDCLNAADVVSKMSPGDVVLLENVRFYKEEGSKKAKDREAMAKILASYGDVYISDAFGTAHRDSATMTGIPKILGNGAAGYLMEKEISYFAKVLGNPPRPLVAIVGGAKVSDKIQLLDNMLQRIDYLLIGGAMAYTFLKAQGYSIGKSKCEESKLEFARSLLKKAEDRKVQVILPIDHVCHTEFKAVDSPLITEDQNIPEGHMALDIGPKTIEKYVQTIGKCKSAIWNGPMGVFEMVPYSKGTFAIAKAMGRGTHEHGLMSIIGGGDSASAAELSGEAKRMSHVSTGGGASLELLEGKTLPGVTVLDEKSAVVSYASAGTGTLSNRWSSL

On to `Nc1ccn([C@@H]2O[C@H](CO)[C@@H](O)C2O)c(=O)n1` (some centres undefined), for which the outcome in test [1], in test [6], in test [7], in test [10], in test [11] and in test [12] was inactive. For the same compound, the Potency result in test [2], in [3], in [4], in [5], in test [8] and in [9] was “inactive” each time. In addition, the Potency result in test [13], in test [14] and in test [15] was “inactive” in each case.

With `CC1(C)C(=O)N(CCN2CCC(C(=O)c3ccc(F)cc3)CC2)c2ccccc21`, the compound was classed as inactive in test [1], in test [6], in test [16], in test [7], in [11] and in [12]. The Potency result in [2], in test [3], in test [4], in test [8], in [18] and in test [13] was “inactive” each time. Besides, the Potency result in test [14] and in [15] was “inactive” throughout. Further, the Potency in test [9] is 4.47 µM (active). The activation in [17] was 3.12% (inactive).

Consider `COc1cc2nc(N3CCN(C(=O)C4CCCO4)CC3)nc(N)c2cc1OC` (centres undefined), for which the Potency result in test [19], in test [2], in [3], in [4], in [5] and in test [8] was “inactive” each time. The Potency entry in [20], in [18], in test [13], in test [14] and in test [15] was “inactive” throughout. Moreover, the result in [1], in test [6], in test [16], in test [7], in [11] and in test [12] was inactive. For the same compound, in [17], the activation is 0.562% (inactive). Moreover, the viability change in [20] is -1.63%.

For `Nc1nc(N)c(N=O)c(OCC2CCCCC2)n1`, the result in [1], in test [6], in test [7], in test [11] and in test [12] was inactive. Also, the Potency result in test [2], in [3], in [4], in test [8], in [9] and in test [20] was “inactive” throughout. Besides, the Potency entry in test [13], in test [14] and in test [15] was “inactive” in each case. Moreover, in test [20], the viability change was -2.98%.

Regarding `O=C(O)c1cccnc1Nc1cccc(C(F)(F)F)c1`, the Potency entry in [19], in [2], in test [3], in [4], in test [5] and in test [8] was “inactive” throughout. In addition, the Potency result in test [9], in test [18], in test [13], in [14] and in test [15] was “inactive” throughout. For the same compound, the call in test [1], in test [6], in [16], in test [7], in test [11] and in [12] was inactive. Further, the activation in test [17] was 1.5% (inactive).

Take `O=C1c2ccccc2-c2n[nH]c3cccc1c23`: the compound was classed as inactive in test [1], in test [6], in test [16], in [7] and in test [10]. Moreover, the Potency result in test [2], in test [3], in test [4], in test [5], in test [8] and in test [9] was “inactive” in each case. Moreover, the Potency entry in test [18], in [13] and in test [15] was “inactive” each time. Further, in test [17], the activation was 0.75% (inactive). Also, the Potency in [14] was 21.3 µM (active).

These data come from PubChem BioAssay (NCATS).
